Screening results deposited in PubChem BioAssay by several laboratories.
CYP2C19 act = human CYP2C19 activators, primary screen, biochemical, luminescence; recombinant CYP2C19, luciferin-H EGE luminescence; stronger effect = higher value; 0 = fully inhibited enzyme, 1 = untreated enzyme; 96,000 tested, under 10 active; activation factor at 5 µM; Cytochrome P450 2C19 (Homo sapiens), P33261;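 active = activation factor of at least 2 at 5 µM in the primary screen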;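 note: 0 = wells with 2.5 mM tranylcypromine and 1 = vehicle-only wells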
Target sequence (P33261 whole entry, looked up): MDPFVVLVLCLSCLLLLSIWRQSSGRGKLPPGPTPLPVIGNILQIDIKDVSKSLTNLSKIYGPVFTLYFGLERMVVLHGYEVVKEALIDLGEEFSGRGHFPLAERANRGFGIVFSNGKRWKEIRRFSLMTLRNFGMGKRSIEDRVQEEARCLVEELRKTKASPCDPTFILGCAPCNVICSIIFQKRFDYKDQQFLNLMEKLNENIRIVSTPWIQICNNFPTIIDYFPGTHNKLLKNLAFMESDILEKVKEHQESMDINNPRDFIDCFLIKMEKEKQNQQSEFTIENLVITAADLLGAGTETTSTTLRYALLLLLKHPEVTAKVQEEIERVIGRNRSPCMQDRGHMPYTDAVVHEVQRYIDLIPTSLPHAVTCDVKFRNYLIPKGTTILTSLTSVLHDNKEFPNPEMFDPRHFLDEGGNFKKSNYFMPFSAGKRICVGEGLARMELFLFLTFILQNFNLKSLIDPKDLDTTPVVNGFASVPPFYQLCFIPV
CYP2C9 act = human CYP2C9 activators, primary screen, biochemical, luminescence | Cytochrome P450 2C9 (Homo sapiens), P11712 | recombinant CYP2C9, luciferin-H conversion; stronger effect = higher value; factor 1 = untreated enzyme, 0 = blocked | activation factor at 5 µM | actives 1.4% (n = 96,000) | AID 1024, 2008;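 active = activation factor of 2 or more for CYP2C9 at a 5 µM dose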;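 note: 0 = sulfaphenazole-blocked wells and 1 = vehicle-only wells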
CYP2C19 inh = blockers of cytochrome P450 2C19 activity – biochemical, luminescence, ADME assay, primary screen; actives 21% (n = 96,000); AID 778, 2007; inhibition, % at 5 µM; P33261; CYP2C19 Supersomes, luciferin-H EGE luminescence, 30 min;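 active = CYP2C19 inhibition above a set limit at 5 µM in the primary screen, cut at about 50% in these data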;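 note: plate controls were negative control wells for no effect and 2.5 mM tranylcypromine positive control for full effect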
sEH act = soluble epoxide hydrolase activators, primary screen, biochemical, human sEH. actives 0.04% (n = 91,000). AID 717, 2007. Bifunctional epoxide hydrolase 2 (Homo sapiens), P34913. purified human sEH enzymatic activity, activator screen. activation, % at 2 µM; in the data active = activation above about 37%
CYP2C9 inhib = blockers of cytochrome P450 2C9 activity – biochemical, luminescence, ADME assay, primary screen; actives 20% (n = 96,000); CYP2C9 Supersomes, luciferin-H conversion; inhibition, % at 5 µM;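 active = blocking of liver enzyme CYP2C9 beyond about 50% at 5 µM, limit read from the data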
sEH inh = soluble epoxide hydrolase inhibitors, primary screen, biochemical, human sEH | AID 707, 2007 | actives 0.34% (n = 91,000) | inhibition, % at 2 µM | Bifunctional epoxide hydrolase 2 (Homo sapiens), P34913 | recombinant human sEH enzymatic activity assay; in the data active = inhibition above about 80%
* = called active by the depositor; . = not tested or not shown. Hits are enriched below; roughly 27% of the tested compounds scored in any of these assays.

SMILES	CYP2C19 act	CYP2C9 act	CYP2C19 inh	sEH act	CYP2C9 inhib	sEH inh
COC(=O)c1ccc(N/C(C)=C/C(=O)c2ccc(C)o2)cc1	1	1	0	1	-3	0
CCCS(=O)(=O)n1nc(-c2ccccc2)cc1N	0.1	0.3	93*	21	67*	-24
Oc1ccc(-c2nc3ccccn3c2NCc2ccc3c(c2)OCO3)cc1	0.3	1	68*	5	-4	-7
COc1ccccc1/C=C/C(=O)c1cc(Br)ccc1OC(=O)c1ccco1	.	.	.	-8	.	6
O=C(CSc1nc(-c2ccc(F)cc2)cs1)N1CCN(C(=O)c2ccco2)CC1	0.2	1.3	76*	.	-30	.
CC(C)NS(=O)(=O)c1ccc(OCC(=O)Nc2ccc3c(c2)OCO3)c(Cl)c1	0.9	0.9	13	-30	14	32
COc1cc(CNCc2ccccn2)ccc1OCc1ccc(Cl)cc1Cl	0.3	0.8	73*	-6	17	9
CC(C)(C)NC(=O)CSc1nc(O)cc(=O)n1-c1ccccc1	0.9	0.6	9	12	44	-11
COc1ccc(N/C(=C(/C(Cl)=C(Cl)Cl)[N+](=O)[O-])n2nnc3ccccc32)cc1	1.1	0.4	-5	-2	55*	-2
CCC(C)(C)n1nnnc1C(c1ccc(C)cc1)N(Cc1ccco1)Cc1cccs1 (centres undefined)	1	0.1	-4	7	90*	-5
Cc1ccc(/C=N/N2CCN(Cc3ccc(Cl)cc3)CC2)o1	0.3	0.4	68*	-4	63*	1
COc1ccc(C2(C)NC(=O)N(Cc3cc(Cl)cc4c3OCOC4)C2=O)cc1OC (centres undefined)	0.4	2.8*	65*	6	-177	-9
CCOC(=O)c1ccc(S(=O)(=O)Nc2ccccc2-c2nnn(CC)n2)cc1	0	0	99*	.	96*	.
Cc1cc(NC(=O)c2cncc(Br)c2)no1	1	1.2	2	-4	-22	4
Cc1cc(C)c2nc(N3CCCN(C(=O)c4cnccn4)CC3)c(C#N)cc2c1	0.6	0.7	36	-10	32	8
C=C(C)CSc1nnc2n(C)c(=O)c3c4c(sc3n12)CCC4	0.5	0.4	55*	.	56*	.
Cc1ccccc1-c1noc(N)c1C#N	0.9	0.6	7	-6	43	9
CCOc1cc2[nH]c(=S)n(CCc3ccc(OC)c(OC)c3)c(=O)c2cc1OCC	0.8	0.8	18	-15	19	17
O=C(C1CCN(S(=O)(=O)c2cccc3cccnc23)CC1)N1CCN(c2ccc(Cl)cc2)CC1	0.1	2.3*	85*	16	-132	-14
CC(=O)OCCN(Cc1ccccc1)Cc1ccc2c(c1)OCO2	0	0.2	99*	12	84*	-11
CC1(C)CC2(CCO1)OC(=O)CC2C(=O)Nc1cccc2ccccc12 (centres undefined)	0.6	0.8	39	-1	21	2
CC(C)n1c(SCC(=O)Nc2ccccc2N2CCOCC2)nc2c1c(=O)n(C)c(=O)n2C	.	.	.	11	.	-12
COC(=O)C1=C(C)NC(=O)C1(NS(=O)(=O)c1ccc(NC(C)=O)cc1)C(F)(F)F (centres undefined)	0.6	0.9	38	3	8	-4
CCc1ccc(NC(=O)c2onc(C)c2Cl)cc1	1.1	1	-6	-37	4	37
Cc1ccccc1NC(=O)CSc1[nH]c(=O)cc(C)c1C#N	0.4	0.2	63*	11	81*	-14
CCOC(=O)c1ccccc1NC(=O)c1ccc(Cl)c(S(=O)(=O)N2CCOCC2)c1	.	.	.	12	.	-14
N#C/C(C(=O)NCc1ccccc1)=C1\SC(CCO)C(=O)N1c1ccccc1 (centres undefined)	.	.	.	5	.	-6
N=c1sccn1CC(=O)NCCc1ccc(Cl)cc1Cl	0.9	1	7	15	-4	-17
O=C(Nc1nc(-c2cccs2)cs1)c1ccc(S(=O)(=O)N2CCCC2)cc1	0.6	0.4	43	-2	57*	3
